Measured values published in PubChem BioAssay (Tox21).
Records with an inconclusive call do not appear. Values without a mark were called inactive. Active and inactive are the calls of the source. Unless noted, the call rests on the fitted dose curve.

experiment: p53 small molecule agonists, cell-based qHTS assay with human liver microsomes: qHTS cell viability counter screen (AID 1963579); conditions: p53RE-bla HCT-116 viability, ATP luminescence, 16 h, HLM; series mostly up to 66 µM; activity change, negative = cytotoxicity: at the top concentration; further: nearly all actives have a fitted effect of over 45% in size
Outline: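 After the 460/530 nm beta-lactamase read, CellTiter-Glo was added to the same wells and luminescence measured after 30 min at room temperature, giving viability of p53RE-bla cells treated 16 h with compounds plus microsomes and NADPH.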
On the % scale 0 is the no-effect control and ±100 the full control effect.

SMILES | activity change, negative = cytotoxicity
c1ccc2sc(SN3CCOCC3)nc2c1 | -4.73% [at 30.3 µM]
CCc1ccc2c(c1)C(=O)c1ccccc1C2=O | 0.449%
CC1=CCC(C(C)C)C=C1 (stereo not given) | -0.307%
Oc1ccc(N=Nc2ccccc2)cc1 | -7.47%
Cc1ccc(Cl)cc1N | 3.22%
COC(=O)/C=C(\C)CCC=C(C)C | 1.15%
CCN(CCC#N)c1ccc(N=Nc2c(Cl)cc([N+](=O)[O-])cc2Cl)cc1 | 1.02%
NCCc1cnc[nH]1 | -9.22% [at 30.3 µM]
CC(=O)Nc1cccc(N)c1 | 0.715%

experiment: p53 small molecule agonists, cell-based qHTS assay with rat liver microsomes: qHTS cell viability counter screen (AID 1963580); conditions: p53RE-bla HCT-116 + rat microsomes, ATP viability, 16 h; series mostly up to 66 µM; activity change, negative = cytotoxicity: at the top concentration; further: nearly all actives have a fitted effect of over 45% in size; further: potency means the concentration at half of the fitted maximal effect
Outline: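 p53RE-bla HCT-116 cells (4,000/well) rested 5 h at 37 C, then given Tox21 compounds in DMSO with rat liver microsomes (0.5 mg/mL final) plus NADPH (0.5 mg/mL final) for 16 h at 37 C. Viability read by CellTiter-Glo luminescence after 30 min at room temperature.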

SMILES | activity change, negative = cytotoxicity | Potency
CO[C@@H]1[C@@H](OC)[C@H](C)[C@@](O)(CC(=O)O)O[C@H]1[C@H](C)[C@H]1O[C@@]2(CC[C@@](C)([C@H]3CC[C@@](C)([C@@H]4O[C@@H]([C@H]5O[C@](C)(O)[C@H](C)C[C@@H]5C)C[C@@H]4OC4C[C@H](OC)[C@@H](OC)[C@H](C)O4)O3)O2)C[C@H](O)[C@H]1C (stereo not given in full) | 2.48% [at 30.3 µM] | –
O=Cc1ccc(O)c(O)c1O | 7.08% [at 30.3 µM] | –
O=C(O)Cc1ccc(Cl)cc1Cl | 6.29% | –
Cc1ccc([N+](=O)[O-])c(N)c1 | 6.96% | –
CCN(CC)c1ccc2c(-c3ccccc3C(=O)O)c3ccc(=[N+](CC)CC)cc-3oc2c1 | -1.94% | –
CCCCCCCCCC(C)C=O (stereo not given) | -5.01% | –
CCOc1ccc(NC(C)=O)cc1N | -0.855% | –
OC[C@H]1O[C@@H](OCCc2ccc(O)cc2)[C@H](O)[C@@H](O)[C@@H]1O | -0.419% [at 30.3 µM] | –
CC(C)c1cccc(C(C)C)c1NC(=O)NS(=O)(=O)c1cc(C(C)(C)O)co1 | -2.26% | –
CCc1oc2ccccc2c1C(=O)c1cc(I)c(O)c(I)c1 | 0.675% [at 30.3 µM] | –
C=C[Si]1(C)O[Si](C)(C=C)O[Si](C)(C=C)O[Si](C)(C=C)O1 (stereo not given) | 29.9% | –
CC1=CCC(C(C)C)C=C1 (stereo not given) | 0.073% | –
Cc1ccc(Cl)cc1N | 1.51% | –
Oc1ccc(Cc2ccccc2)cc1 | -6.63% | –
Cc1cc(-c2ccc(N=Nc3cc(S(=O)(=O)O)c4ccccc4c3N)c(C)c2)ccc1N=Nc1cc(S(=O)(=O)O)c2ccccc2c1N | -1.92% | –
CC[C@]12CCCN3CCc4c(n(c5ccccc45)C(=O)C1)[C@@H]32 | 14.3% [at 30.3 µM] | –
C=CCCCCCC | -6.2% | –
COC(=O)/C=C(\C)CCC=C(C)C | -0.6% | –
CCN(CCC#N)c1ccc(N=Nc2c(Cl)cc([N+](=O)[O-])cc2Cl)cc1 | -7.87% | –
CCCCCC[C@@H](O)C/C=C\CCCCCCCC(=O)OC | -3.78% | –
NCCN1CCOCC1 | -5.27% | –
O=C(c1ccccc1)c1cc(Cl)ccc1O | 0.412% | –
O=C(O)C(=O)Cc1ccccc1 | -9.17% | –
CC/C=C1/OC(=O)c2ccccc21 | -7.41% | –
O=C1c2ccccc2C(=O)c2c(Cl)cccc21 | – | 965 nM (active)
COC(=O)CCCCCCCC(=O)OC | -4.54% | –
CC/C=C\CCCCCO | 1.83% | –
O=C(NOCC1CC1)c1ccc(F)c(F)c1Nc1ccc(I)cc1Cl | -11.6% [at 30.3 µM] | –

experiment: p53 small molecule agonists, cell-based qHTS assay: qHTS cell viability counter screen (AID 1963581); conditions: p53RE-bla HCT-116 viability, ATP luminescence, 16 h; series mostly up to 66 µM; activity change, negative = cytotoxicity: at the top concentration; further: nearly all actives have a fitted effect of over 45% in size
Outline: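 Cells: HCT-116 with p53 response element-driven beta-lactamase. Treatment: 16 h, 37 C, compounds in DMSO. Read: CellTiter-Glo luminescence after 30 min RT.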

SMILES | activity change, negative = cytotoxicity
O=Cc1ccc(O)c(O)c1O | 28.7% [at 30.3 µM]
O=C(O)Cc1ccc(Cl)cc1Cl | 0.91%
Cc1ccc([N+](=O)[O-])c(N)c1 | -7.74%
CCCCCCCCCC(C)C=O (stereo not given) | -2.9%
CCC(Cl)CCC(Cl)C(Cl)CC(Cl)C(Cl)C(Cl)CCl (stereo not given) | 4.57%
CCOc1ccc(NC(C)=O)cc1N | -8.03%
OC[C@H]1O[C@@H](OCCc2ccc(O)cc2)[C@H](O)[C@@H](O)[C@@H]1O | -12.8% [at 30.3 µM]
CC(C)c1cccc(C(C)C)c1NC(=O)NS(=O)(=O)c1cc(C(C)(C)O)co1 | 0.121%
CCc1oc2ccccc2c1C(=O)c1cc(I)c(O)c(I)c1 | -7.39% [at 30.3 µM]
C=C[Si]1(C)O[Si](C)(C=C)O[Si](C)(C=C)O[Si](C)(C=C)O1 (stereo not given) | -1.87%
CC1=CCC(C(C)C)C=C1 (stereo not given) | -12.1%
Cc1ccc(Cl)cc1N | 1.73%
Oc1ccc(Cc2ccccc2)cc1 | -5.62%
Cc1cc(-c2ccc(N=Nc3cc(S(=O)(=O)O)c4ccccc4c3N)c(C)c2)ccc1N=Nc1cc(S(=O)(=O)O)c2ccccc2c1N | -14%
C=CCCCCCC | -23.5%
COC(=O)/C=C(\C)CCC=C(C)C | -13.4%
CCN(CCC#N)c1ccc(N=Nc2c(Cl)cc([N+](=O)[O-])cc2Cl)cc1 | 11.5%
CCCCCC[C@@H](O)C/C=C\CCCCCCCC(=O)OC | 0.94%
N=C(N)N | 2.48% [at 30.3 µM]
NCCN1CCOCC1 | 6.8%
O=C(c1ccccc1)c1cc(Cl)ccc1O | 16.5%
O=C(O)C(=O)Cc1ccccc1 | -7.38%
CC/C=C1/OC(=O)c2ccccc21 | -5.92%
O=C1c2ccccc2C(=O)c2c(Cl)cccc21 | -3.72% [at 30.3 µM]
COC(=O)CCCCCCCC(=O)OC | -4.41%
OCCN1CCN(CCO)CC1 | 20.1%
CC/C=C\CCCCCO | -5.88%
O=C(NOCC1CC1)c1ccc(F)c(F)c1Nc1ccc(I)cc1Cl | -22.4% [at 30.3 µM]
COc1ccc(C2CNC(=O)C2)cc1OC1CCCC1 (stereo not given) | -0.42% [at 30.3 µM]

experiment: p53 small molecule agonists, cell-based qHTS assay (AID 1963582; active means well fitted activation curve with a large enough effect in the signal ratio in the repeat runs, not every such curve was filed as active; the % refers to the signal ratio); conditions: HCT-116 p53RE-bla reporter, beta-lactamase FRET ratio, 16 h; series mostly up to 66 µM; activation: at the top concentration
Outline: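 Quantitative HTS in p53RE-bla cells: after a 5 h settling period, compounds delivered in DMSO were left on cells for 16 h at 37 C, and reporter induction was measured as fluorescence following 2 h substrate loading.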

SMILES | activation
O=Cc1ccc(O)c(O)c1O | 8.38% [at 30.3 µM]
c1ccc2sc(SN3CCOCC3)nc2c1 | -1.81% [at 30.3 µM]
O=C(O)Cc1ccc(Cl)cc1Cl | -0.0829%
Cc1ccc([N+](=O)[O-])c(N)c1 | -2.57%
CCN(CC)c1ccc2c(-c3ccccc3C(=O)O)c3ccc(=[N+](CC)CC)cc-3oc2c1 | -2.12%
CCOc1ccc(NC(C)=O)cc1N | 1.12%
OC[C@H]1O[C@@H](OCCc2ccc(O)cc2)[C@H](O)[C@@H](O)[C@@H]1O | 1.55% [at 30.3 µM]
CCc1ccc2c(c1)C(=O)c1ccccc1C2=O | -4.47%
CC(C)c1cccc(C(C)C)c1NC(=O)NS(=O)(=O)c1cc(C(C)(C)O)co1 | -4.39%
CC1=CCC(C(C)C)C=C1 (stereo not given) | -2.98%
Oc1ccc(N=Nc2ccccc2)cc1 | -4.02%
Cc1ccc(Cl)cc1N | -4.43%
Oc1ccc(Cc2ccccc2)cc1 | 2.12%
C=CCCCCCC | -6.02%
COC(=O)/C=C(\C)CCC=C(C)C | -4.74%
CCN(CCC#N)c1ccc(N=Nc2c(Cl)cc([N+](=O)[O-])cc2Cl)cc1 | -5.4%
CCCCCC[C@@H](O)C/C=C\CCCCCCCC(=O)OC | 0.682%
N=C(N)N | -0.169% [at 30.3 µM]
NCCN1CCOCC1 | -1.57%
O=C(c1ccccc1)c1cc(Cl)ccc1O | 5%
O=C(O)C(=O)Cc1ccccc1 | -2.85%
NCCc1cnc[nH]1 | 0.775% [at 30.3 µM]
CC/C=C1/OC(=O)c2ccccc21 | -2.43%
O=C1c2ccccc2C(=O)c2c(Cl)cccc21 | 1.27% [at 30.3 µM]
COC(=O)CCCCCCCC(=O)OC | 0.273%
CC/C=C\CCCCCO | 0.906%
c1ccc(-c2nc3ccccc3[nH]2)cc1 | -2.86%
CC(=O)Nc1cccc(N)c1 | -0.235%
COc1ccc(C2CNC(=O)C2)cc1OC1CCCC1 (stereo not given) | -0.959% [at 30.3 µM]
